Pf growth 48h: inhibits P. falciparum growth in the first generation, 48 h | P. falciparum luciferase growth in erythrocytes, 48 h | Potency, µM (top dose mostly 28.7 µM), for the others: top-dose activity change, negative = inhibition, actives largely listed as inhibitors | hit rate 5.9% among 310,000 | AID 504832
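Growth was read as firefly luciferase luminescence after a 48 h, 37 C, 5% CO2 exposure of compounds to reporter-bearing P. falciparum cultures (0.1% parasitemia, 2% hematocrit final) in Albumax-supplemented RPMI 1640.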
HCV inhibitor: inhibitors of hepatitis C virus infection. Huh7.5.1 HCVcc-Cre infection, luciferase reporter, 44 h. Potency, µM (series often up to 41.8 µM), for inactives: top-dose activity change, negative = inhibition, most hits filed as inhibitors. hit rate 3.4% among 340,000
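Whole-lifecycle infectious HCVcc-Cre system; cells 1,000/well, compound then virus (~0.5 moi) added 4 h after plating, 44 h culture. Luciferase read 15 sec following 15 min substrate incubation, room temp.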
Pf growth 96h: P. falciparum growth inhibition at 96 hour, primary screen for plastid delayed-death inhibitors. P. falciparum luciferase reporter growth, 96 h. Potency, µM (series often up to 28.7 µM), for the others: at the top dose activity change, negative = inhibition, hits mostly inhibitors. hit rate 6.9% among 320,000. AID 504834
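Plates of compound plus infected erythrocytes (2% hematocrit, 0.05% parasitemia final) incubate 96 hours, 37 C, 5% CO2. Detection reagent added; reduced luminescence from the parasites' luciferase reporter flags inhibition.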
AMA1-RON2 inh: disrupts binding of P. falciparum AMA1 to RON2; Potency, µM (highest dose often 58.2 µM), for inactives: at the top dose activity change, negative = inhibition, usual class: inhibitors; AlphaScreen AMA1-biotinylated RON2 peptide binding; AID 720542; hit rate 0.2% among 360,000;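 further: 0% = vehicle wells and -100% = peptide control; nearly all actives have a fitted effect of over 45% in size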
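AMA1 (3D7) with his tag at 25 nM final met compounds first, then biotinylated RON2 peptide at 25 nM; detection used donor plus acceptor beads, 10 µg/mL apiece, read by AlphaScreen after 30 min at room temperature.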
* = called active by the depositor; ? = inconclusive; nt = no result given. Hits are enriched below; roughly 11% of the tested compounds scored in any of these assays. The call rests on the fitted dose curve; in most records, active means well fitted curve in the direction sought with a large enough effect; inconclusive means small, poorly fitted or top-dose-only effect, or another doubt; inactive means no such curve, though single readings can be large; an effect the other way counts as inactive or inconclusive. Unless noted, on the % scale 0 is the no-effect control and ±100 the full control effect; potency means the concentration at half of the fitted maximal effect.

SMILES | Pf growth 48h | HCV inhibitor | Pf growth 96h | AMA1-RON2 inh
Cc1nc2sc(C(c3cccs3)N3CCC(C(N)=O)CC3)c(O)n2n1 (stereo unspecified) | 62% | 14% | 77% | 8%
COc1cc(CN2CCN(S(=O)(=O)c3ccc(NC(C)=O)cc3)CC2)cc(OC)c1O | -1% | 1% | 14% | -18%
Cc1ccccc1S(=O)(=O)Oc1ccc2ccc(O)cc2c1 | 56% | 22µM* | 116% | -3%
COc1ccc(Nc2nnc(C)c(=O)[nH]2)c(OC)c1 | -7% | 3% | 27% | 6%
CCCCCn1c(=O)[nH]c2cc(C(=O)Nc3ccc(OC)cc3)ccc2c1=O | 12% | -2% | ? | 6%
C[C@H](CO)N1C[C@H](C)[C@@H](CN(C)C(=O)Nc2ccc(C(F)(F)F)cc2)Oc2ccc(NC(=O)Cn3cnnn3)cc2C1=O | nt | 12% | nt | 19%
COC(=O)C[C@H]1C=C[C@H](NC(=O)c2cccc(F)c2)[C@@H](CO)O1 | nt | nt | nt | 38%
CCC1=[N+](C)CCn2c(C)ccc21 | nt | -8% | 15% | -2%
Cc1cc(C(=O)CN2C(=O)c3ccccc3S2(=O)=O)c(C)n1CC1CCCO1 (stereo unspecified) | 2.1µM* | -13% | 10% | -2%
COc1ccc([C@H]2CC(=O)C=C(c3c(OC)cccc3OC)C2)cc1 | ? | ? | -17% | -8%
COc1ccc(-c2nnc(C3CCN(S(=O)(=O)c4ccccc4)CC3)o2)cc1 | ? | -12% | 12% | -6%
Cc1ccc2sc(N(CCCN(C)C)C(=O)c3ccc(S(=O)(=O)N4CCOCC4)cc3)nc2c1C | 13µM* | ? | ? | -3%
COc1cc(C(CCN2CCCC2)c2c(OC)cc(OC)c3ccc(=O)oc23)cc(OC)c1OC (stereo unspecified) | ? | 2µM* | 10µM* | 8%
CCc1nc2ccc(C(=O)NCCOc3ccc(OC)cc3)cn2c1N(CC)Cc1ccc(OC)c(OC)c1 | nt | nt | nt | -19%
CC1(C)CC(=O)C2=C(C1)Nc1cc3c(cc1C2c1ccc(F)cc1)OCO3 (stereo unspecified) | ? | -20% | 5.2µM* | -8%
Cc1cc(/C=C2\SC(=S)N(C)C2=O)c(C)n1-c1ccc(O)cc1 | 68% | 11µM* | 0% | -15%
COc1ccccc1C(=O)Nc1ccc2c(c1)n(C)c(=O)n2C | 10% | -6% | -1% | -1%
CCCCN(CC(=O)NCc1ccc(F)cc1)C(=O)c1ccco1 | 16% | 11% | 25% | 3%
COc1cc(/C=C/C(=O)NC(=O)c2ccccc2O)ccc1OC(C)=O | -20% | -16% | 9.3µM* | -3%
CC(O)CNC(=O)c1ccc(-c2nn(C)c(=O)c3ccccc23)cc1 (stereo unspecified) | nt | 2% | 7% | 6%
COc1ccc(Cl)cc1Nc1cc(C)nc2ccccc12 | nt | 11µM* | nt | -8%
O=C(C1=C[C@H](C2CCCCC2)C[C@H](OCc2ccc(CO)cc2)O1)N1CCN(Cc2ccccc2)CC1 | 5.2µM* | -27% | 12µM* | -11%
O=C(Nc1ccc(F)cc1)c1cccnn1 | nt | 15% | 0% | 10%
O=C(Nc1ccn(Cc2c(F)c(F)cc(F)c2F)n1)c1ccc(COc2cc(Cl)ccc2Cl)o1 | ? | ? | nt | -8%
Cc1ccc(-c2nc(CS(=O)(=O)CC(=O)N3CCc4ccccc4C3)c(C)o2)cc1 | -18% | ? | 13µM* | -4%
SMILES | Pf growth 48h | HCV inhibitor | Pf growth 96h | AMA1-RON2 inh
CCOC(=O)C1=C(C)N(c2ccccc2)C(=O)C1 | -6% | 12% | 10µM* | -8%
C#CCNC(=O)C1=C[C@@H](c2cn(C(C)=O)c3ccccc23)C[C@@H](OCc2ccc(CO)cc2)O1 | 8.3µM* | -18% | 6.6µM* | -10%
CCN1CCN(c2ccc(NC(=O)c3cccc(F)c3)cc2Cl)CC1 | -12% | -26% | 55% | -4%
COc1ccccc1N1CCN(C(=O)c2c(-c3ccccc3Cl)noc2C)CC1 | ? | 11µM* | ? | -10%
CCOC(=O)/C(C#N)=N/Nc1c(C)n(C)n(-c2ccccc2)c1=O | -25% | 11% | ? | 127%
CCC(=O)NC1=C(Cl)C(=O)C(NC(=O)CC)=C(Cl)C1=O | 7.4µM* | ? | 4.7µM* | -7%
CCCCCCCCCCCCCCCCOCCOCCOCCOCCOCCOCCOCCOCCOCCOCCOCCOCCOCCOCCOCCOCCOCCOCCOCCOCCO | 13µM* | nt | 6.7µM* | nt
Cc1cccc(CN2CCN(C(=O)CN(C)C(C)C(=O)Nc3ccc(C(N)=O)cc3)CC2)c1 (stereo unspecified) | -16% | -13% | -16% | -9%
O=C(NC(=S)Nc1ccc(N2CCOCC2)c(Cl)c1)C(c1ccccc1)c1ccccc1 | 16% | 6% | ? | 20%
